Among the data in PubChem BioAssay (Tox21) are Potency and outcome values, retold here.

The nature of experiment [1]: qHTS RealTime-Glo MT Cell Viability Assay in HEK293 cells - 0 hour (AID 1224880). Note: nearly all actives have a fitted effect of over 45% in size. Note: potency is the fitted concentration of half-maximal effect. Put shortly:
(§1)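 HEK293 + NanoLuc + prosubstrate, 600 cells/well; 5 h, 37 C/5% CO2; compound 23 nL in DMSO by pintool; 37 C; luminescence read at 0, 8, 16, 24, 32 and 40 h time points.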
A general note: Quantitative high-throughput screening tests each substance at several concentrations.

Experiment [2] in a line: A CellTox Green Cytotoxicity Assay to monitor cytotoxicity in HEK293 cells - 32 hour (AID 1224881). Note: nearly all actives have a fitted effect of over 40% in size. In outline:
(§2)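 Tox21 screen in HEK293: membrane-impermeant cyanine dye fluoresces on binding dead-cell DNA; compound pinned 5 h post-seeding, plates held at 37 C, signal read repeatedly through 40 h.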

The nature of experiment [3]: A CellTox Green Cytotoxicity Assay to monitor cytotoxicity in HepG2 cells - 0 hour (AID 1224882). Note: nearly all actives have a fitted effect of over 35% in size. In outline:
(§3)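 Measurements at 0, 8, 16, 24, 32 and 40 h of treatment captured CellTox Green fluorescence in HepG2 cells that had been co-plated with reagent and preincubated 5 h at 37 C/5% CO2.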

Experiment [4] can be described thus: A CellTox Green Cytotoxicity Assay to monitor cytotoxicity in HepG2 cells - 32 hour (AID 1224883). Note: nearly all actives have a fitted effect of over 50% in size. Put shortly:
as §3

Experiment [5] can be described thus: A CellTox Green Cytotoxicity Assay to monitor cytotoxicity in HEK293 cells - 8 hour (AID 1224884). Note: nearly all actives have a fitted effect of over 35% in size. Put shortly:
as §2

Experiment [6] in a line: qHTS RealTime-Glo MT Cell Viability Assay in HepG2 cells - 16 hour (AID 1224885). Note: nearly all actives have a fitted effect of over 50% in size. In outline: (§4)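 Tox21 10K library screened in qHTS format on HepG2 cells carrying RealTime-Glo reagents. Compounds were added after a 5 h preincubation, and the luminescent signal from continuous culture was measured repeatedly during 40 h treatment.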
Experiment [7] in a line: qHTS RealTime-Glo MT Cell Viability Assay in HEK293 cells - 24 hour (AID 1224886). Note: nearly all actives have a fitted effect of over 50% in size. Note: potency is the fitted concentration of half-maximal effect. Put shortly: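 Luminescence generated by NanoLuc from substrate produced by living HEK293 cells served as the viability signal. Each value reflects the reading at its stated time point during continuous 40 h compound exposure at 37 C.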
Experiment [8] in a line: qHTS RealTime-Glo MT Cell Viability Assay in HEK293 cells - 8 hour (AID 1224887). Note: nearly all actives have a fitted effect of over 50% in size. Note: potency is the fitted concentration of half-maximal effect. In outline:
as §1

Experiment [9] in a line: qHTS RealTime-Glo MT Cell Viability Assay in HepG2 cells - 0 hour (AID 1224889). Note: nearly all actives have a fitted effect of over 50% in size. Note: potency is the fitted concentration of half-maximal effect. In outline: as §4
Experiment [10] can be described thus: A CellTox Green Cytotoxicity Assay to monitor cytotoxicity in HepG2 cells - 8 hour (AID 1224890). Note: nearly all actives have a fitted effect of over 45% in size. In outline:
as §3

A short description of experiment [11]: qHTS assay to identify small molecule antagonists of the estrogen receptor alpha (ER-alpha) signaling pathway using the BG1 cell line in the presence of 0.1 nM 17-beta-estradiol - cell viability counter screen (AID 1259241). Note: nearly all actives have a fitted effect of over 40% in size. Put shortly: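 Live-cell protease activity (CellTiter-Fluor fluorescence, 30 min) was read in the same wells after VM7Luc4E2 cells had been exposed to compounds with 0.1 nM 17beta-estradiol for 22 hr at 37C.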

Experiment [12] is described as follows: qHTS assay to identify small molecule antagonists of the androgen receptor (AR) signaling pathway using the MDA cell line in the presence of 0.5 nM R1881 - cell viability counter screen (AID 1259242). Note: nearly all actives have a fitted effect of over 45% in size. In outline: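 Concentration-response screen of compounds for toxicity in MDA-kb2 reporter cells: 16 hr at 37C with 0.5 nM R1881, endpoint live-cell protease fluorescence measured in the reporter wells.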

The target in experiment [13] is Androgen receptor (Homo sapiens) (UniProt P10275). Kind of experiment: qHTS assay to identify small molecule antagonists of the androgen receptor (AR) signaling pathway using the MDA cell line in the presence of 0.5 nM R1881 (AID 1259243). Note: nearly all actives have a fitted effect of over 50% in size. In outline: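 With R1881 held at 0.5 nM (final), compound effects on MMTV-luciferase expression in MDA-kb2 cells were scored by luminescence after a 16 hr, 37C incubation.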

Experiment [14] deals with Estrogen receptor (Homo sapiens) (UniProt P03372). The experiment can be described thus: qHTS assay to identify small molecule antagonists of the estrogen receptor alpha (ER-alpha) signaling pathway using the BG1 cell line in the presence of 0.1 nM 17-beta-estradiol (AID 1259244). Note: nearly all actives have a fitted effect of over 50% in size. Put shortly: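 Compounds were tested against 0.1 nM (final) 17beta-estradiol in VM7Luc4E2 cells, which express full-length ER-alpha and an ERE-luciferase reporter; luminescence was recorded following 22 h exposure.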

The nature of experiment [15]: qHTS assay to identify small molecule HDAC inhibitors (AID 1259364). Note: potency is the fitted concentration of half-maximal effect.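 Note: wild-type HCT-116 cells with endogenous class I/II HDAC activity; nearly all actives have a fitted effect of over 45% in size.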 Put shortly:
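Screening used wild-type human colon HCT-116 cells incubated overnight, dosed with compounds for 2 hours, and assayed with a homogeneous luminogenic HDAC I/II reagent for 30 minutes at room temperature.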

Experiment [16] in a line: qHTS assay to identify small molecule HDAC inhibitors - cell viability counter screen (AID 1259365). In outline:
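HCT-116 (wild type), 1,500 cells/well, overnight 37C/5% CO2; compound in DMSO 2hr; CellTiter-Glo 30min RT; luminescence read.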

Experiment [17] in a line: qHTS assay to identify small molecule agonists of the sonic hedgehog signaling (Shh) pathway - cell viability counter screen (AID 1259366). Note: nearly all actives have a fitted effect of over 50% in size. In outline: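 CellTiter-Fluor fluorescence read-out, 1 hr at 37C, added after 23hr compound exposure. Cells: 3T3 Gli1-Luc, an NIH/3T3 clone with stably integrated Gli1-Luc reporter, plated 4hr before compound.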
A short description of experiment [18]: A CellTox Green Cytotoxicity Assay to monitor cytotoxicity in HEK293 cells - 16 hour (AID 1224888). Note: nearly all actives have a fitted effect of over 35% in size. Put shortly: as §2
Experiment [19] is described as follows: qHTS assay to identify small molecule antagonists of the sonic hedgehog signaling (Shh) pathway - cell viability counter screen (AID 1259367). Note: nearly all actives have a fitted effect of over 55% in size. Put shortly: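 CellTiter-Fluor signal in conditioned medium-stimulated 3T3 Gli1-Luc cells, 23 hr compound exposure, 37C.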
A short description of experiment [20]: qHTS assay to identify small molecule phospholipidosis (PLD) inducers (AID 1259344; active = well fitted curve in the direction sought with a large enough effect; an effect the other way counts as inactive or inconclusive). Put shortly:
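Accumulated phospholipid, stained red by LipidTOX during 24 h compound treatment of HepG2 cells at 37 C, is quantified from images as pit number and intensity, normalised per cell using Hoechst-stained nuclei.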

A number with no mark means an inactive call. Records with an inconclusive call do not appear. Active and inactive are the calls of the source. Unless noted, calls come from the whole dose curve; as a rule, active = well fitted curve in the direction sought with a large enough effect in the repeat runs; inconclusive = weak or mixed curves; inactive = no such curve, though single readings can be large; an effect the other way counts as inactive or inconclusive.

Estrogen receptor (Homo sapiens), sequence (P03372 whole entry, looked up): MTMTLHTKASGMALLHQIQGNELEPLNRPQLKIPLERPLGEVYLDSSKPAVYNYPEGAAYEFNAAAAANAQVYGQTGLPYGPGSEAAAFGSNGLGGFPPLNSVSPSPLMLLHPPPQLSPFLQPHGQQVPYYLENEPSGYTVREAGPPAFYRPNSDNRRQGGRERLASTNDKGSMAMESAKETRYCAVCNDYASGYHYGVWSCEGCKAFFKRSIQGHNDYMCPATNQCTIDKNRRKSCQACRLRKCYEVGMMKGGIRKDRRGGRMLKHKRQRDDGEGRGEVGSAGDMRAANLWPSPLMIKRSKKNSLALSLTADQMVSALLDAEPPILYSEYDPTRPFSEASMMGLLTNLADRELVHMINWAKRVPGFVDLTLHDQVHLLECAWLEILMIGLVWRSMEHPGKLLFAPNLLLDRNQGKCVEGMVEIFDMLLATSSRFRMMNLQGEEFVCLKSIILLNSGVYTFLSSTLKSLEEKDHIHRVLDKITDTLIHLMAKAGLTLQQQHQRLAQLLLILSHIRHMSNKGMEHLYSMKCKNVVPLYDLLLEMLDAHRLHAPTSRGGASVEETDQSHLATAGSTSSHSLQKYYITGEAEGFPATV
Androgen receptor (Homo sapiens), sequence (P10275 whole entry, looked up): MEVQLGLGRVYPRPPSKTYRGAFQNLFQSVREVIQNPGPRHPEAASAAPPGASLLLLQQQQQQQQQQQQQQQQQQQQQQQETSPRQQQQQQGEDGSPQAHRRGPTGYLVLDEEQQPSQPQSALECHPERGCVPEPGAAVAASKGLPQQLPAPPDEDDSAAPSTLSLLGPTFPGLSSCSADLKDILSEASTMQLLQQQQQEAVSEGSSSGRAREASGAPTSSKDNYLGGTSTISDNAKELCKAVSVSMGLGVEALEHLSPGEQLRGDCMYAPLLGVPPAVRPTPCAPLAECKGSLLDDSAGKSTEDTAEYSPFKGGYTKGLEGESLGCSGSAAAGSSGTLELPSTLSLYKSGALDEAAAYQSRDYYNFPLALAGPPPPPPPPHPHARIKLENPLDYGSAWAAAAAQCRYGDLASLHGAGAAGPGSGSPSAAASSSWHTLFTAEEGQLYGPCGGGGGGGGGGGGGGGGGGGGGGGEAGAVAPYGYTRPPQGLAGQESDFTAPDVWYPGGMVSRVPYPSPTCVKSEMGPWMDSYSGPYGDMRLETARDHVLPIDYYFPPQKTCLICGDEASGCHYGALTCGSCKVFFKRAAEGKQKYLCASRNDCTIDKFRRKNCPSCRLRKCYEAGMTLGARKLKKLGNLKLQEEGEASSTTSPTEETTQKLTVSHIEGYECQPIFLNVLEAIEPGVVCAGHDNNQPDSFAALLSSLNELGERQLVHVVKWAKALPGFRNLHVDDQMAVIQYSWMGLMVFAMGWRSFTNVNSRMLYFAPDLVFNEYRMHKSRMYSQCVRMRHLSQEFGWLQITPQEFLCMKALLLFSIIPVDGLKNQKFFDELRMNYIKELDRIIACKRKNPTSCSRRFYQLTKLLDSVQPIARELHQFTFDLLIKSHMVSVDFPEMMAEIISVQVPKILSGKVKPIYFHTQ

Regarding `CCC(C(=O)O)c1ccc(N2Cc3ccccc3C2=O)cc1` (centres undefined), the Potency entry in [1], in experiment [2], in experiment [3], in experiment [4], in [5] and in [7] was “inactive” throughout. Besides, the Potency entry in experiment [8], in experiment [9], in experiment [10], in experiment [11], in experiment [12] and in experiment [13] was “inactive” each time. Moreover, the Potency entry in experiment [14] and in [17] was “inactive” in each case. In addition, the compound was called inactive in experiment [6] and in experiment [16]. For the same compound, the Potency in [15] was 2.66 µM (active).
Regarding `C=C(C)C(=O)OCCCCCCCCCCOC(=O)C(=C)C`, the Potency result in experiment [1], in [2], in experiment [3], in experiment [4], in experiment [5] and in experiment [7] was “inactive” throughout. Besides, the Potency result in experiment [8], in experiment [18], in experiment [9], in [10], in experiment [11] and in [15] was “inactive” throughout. Further, the Potency result in experiment [17] and in [19] was “inactive” in each case. Besides, the compound was called inactive in experiment [6] and in [16].
As to `O=c1[nH]nc(-c2ccc([N+](=O)[O-])o2)o1`, the Potency result in [1], in experiment [2], in [3], in experiment [4], in experiment [5] and in experiment [7] was “inactive” in each case. Also, the Potency entry in [8], in experiment [18], in experiment [9], in experiment [10] and in [15] was “inactive” each time. Further, the call in experiment [6] and in [16] was inactive.
Take `CC1(C)CC(=O)CC(C)(C)N1`: the Potency entry in experiment [1], in experiment [2], in [3], in experiment [4], in [5] and in [7] was “inactive” each time. Also, the Potency entry in [8], in experiment [9], in experiment [10], in [11], in [12] and in experiment [15] was “inactive” throughout. Besides, the Potency result in [17] and in experiment [19] was “inactive” throughout. Also, the compound was classed as inactive in [6].
Take `COc1ccnc2c1CCCCC2S(=O)c1nc2ccccc2[nH]1` (centres undefined): the Potency entry in experiment [1], in experiment [2], in experiment [3], in experiment [4], in [5] and in experiment [9] was “inactive” each time. In addition, the Potency result in [10], in [11], in [12], in experiment [14], in [15] and in [17] was “inactive” each time. Also, in experiment [19], the Potency result was “inactive”. Moreover, the call in experiment [6] and in experiment [16] was inactive. Also, the Potency in experiment [7] is 6.01 µM (active); in experiment [8], 8.49 µM (active).
On to `CC1=C(C)C(=O)C(C(CCCCCC(=O)O)c2ccccc2)=C(C)C1=O` (centres undefined), for which the Potency result in experiment [1], in [2], in experiment [3], in experiment [4], in experiment [5] and in experiment [7] was “inactive” throughout. The Potency entry in experiment [18], in experiment [10], in experiment [11], in experiment [12], in experiment [14] and in [20] was “inactive” throughout. The Potency entry in experiment [15] is “inactive”. In addition, the compound was classed as inactive in [6] and in [16]. Moreover, the Potency in experiment [8] was 10.7 µM (active).
`CC(=O)OCC(=O)[C@@]1(O)CC[C@H]2[C@@H]3CCC4=CC(=O)C=C[C@]4(C)[C@@]3(F)[C@@H](O)C[C@@]21C`: the Potency in [1] is 7.56 µM (active); in [9], 3.01 µM (active). Moreover, the Potency entry in experiment [2], in experiment [3], in experiment [4], in experiment [5], in [7] and in experiment [8] was “inactive” in each case. The Potency result in experiment [10], in experiment [11], in experiment [12], in experiment [20], in experiment [15] and in experiment [17] was “inactive” in each case. Also, the compound was called inactive in [6].
